Assay results taken from PubChem BioAssay AID720612 (Broad Institute, 2013).
Results filed as inconclusive are left out. Activity calls are given as the source filed them.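 The calls were made as follows: active = compounds whose fitted half-maximal viability loss lies within twice the top dose at every treatment time; inconclusive = the three treatment times give differing calls; inactive = inactive at every treatment time.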

Test: HUVEC endothelial cell viability, late-stage follow-up, cytotoxicity control for HRAS target identification, Alamar Blue fluorescence, 8-48 h, dry powder (AID 720612)

SMILES | outcome
Cc1onc(C(=O)N2CCN(C(c3ccncc3)c3ccncc3)CC2)c1[N+](=O)[O-] | inactive
CCC(=O)N(c1ccc(OC)c(Cl)c1)C(C(=O)NCCc1ccccc1)c1cccs1 (configuration not stated) | inactive
